# Source: the supplement of paper PMC6555819
# Tests used:
# Assay in all cases: PBM binding z-score (relative to random genomic background probes); higher = stronger binding; sequences stand for … in GC…GCGATTGACAGCGTAGAATGAAGG
# [1] = test system: FXR:RXRa (NR concentration 270 nM, RXRa partner concentration 90 nM)
# Procedure, shortened: (§1)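 For binding z-scores, the reference was random background probes on custom Agilent 4×180K protein-binding microarrays. These arrays were incubated 1 h with ligand-free nuclear receptor dimers in PBS pH 7.4, 2% milk, 0.02% Triton X-100, 1 mM DTT, 0.2 mg/mL BSA and 0.4 mg/ml salmon testes DNA. Fluorescence was scanned after antibody detection of each partner (one per run) and regression-normalized.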
# [2] = test system: LXRa:RXRa (NR concentration 270 nM, RXRa partner concentration 90 nM)
# Procedure, shortened: as §1
# [3] = test system: LXRa homodimer (NR concentration 270 nM)
# Procedure, shortened: as §1
# [4] = test system: LXRb:RXRa (NR concentration 270 nM, RXRa partner concentration 90 nM)
# Procedure, shortened: as §1
# [5] = test system: LXRb homodimer (NR concentration 270 nM)
# Procedure, shortened: as §1
# [6] = test system: PPARa:RXRa (NR concentration 270 nM, RXRa partner concentration 90 nM)
# Procedure, shortened: as §1
# [7] = test system: PPARg:RXRa (NR concentration 180 nM, RXRa partner concentration 90 nM)
# Procedure, shortened: as §1
# [8] = test system: PPARg:RXRa 270nM:90nM, anti-RXR (NR concentration 270 nM, RXRa partner concentration 90 nM)
# Procedure, shortened: as §1
# [9] = test system: PPARg:RXRa 30nM:10nM, anti-RXR (NR concentration 30 nM, RXRa partner concentration 10 nM)
# Procedure, shortened: as §1
# [10] = test system: PPARg:RXRa 90nM:30nM, anti-RXR (NR concentration 90 nM, RXRa partner concentration 30 nM)
# Procedure, shortened: as §1
# [11] = test system: PPARg:RXRa DBDmut IVT, anti-RXR (DBD mutation: RXRa K156A/R161A, NR concentration 270 nM, RXRa partner concentration 90 nM)
# Procedure, shortened: as §1
# [12] = test system: PPARg:RXRa IVT, anti-PPARg (NR concentration 270 nM, RXRa partner concentration 90 nM)
# Procedure, shortened: as §1
# [13] = test system: PPARg DBDmut:RXRa IVT, anti-PPARg (DBD mutation: PPARg1 K132A/R137A, NR concentration 270 nM, RXRa partner concentration 90 nM)
# Procedure, shortened: as §1
# [14] = test system: PPARg DBDmut IVT, anti-PPARg (DBD mutation: PPARg1 K132A/R137A, NR concentration 270 nM)
# Procedure, shortened: as §1
# [15] = test system: PPARg homodimer (NR concentration 180 nM)
# Procedure, shortened: as §1
# [16] = test system: PXR:RXRa (NR concentration 270 nM, RXRa partner concentration 90 nM)
# Procedure, shortened: as §1
# [17] = test system: PXR homodimer (NR concentration 270 nM)
# Procedure, shortened: as §1
# [18] = test system: RARa:RXR (NR concentration 270 nM, RXRa partner concentration 90 nM)
# Procedure, shortened: as §1
# [19] = test system: RARa homodimer (NR concentration 270 nM)
# Procedure, shortened: as §1
# [20] = test system: RARb:RXRa (NR concentration 270 nM, RXRa partner concentration 90 nM)
# Procedure, shortened: as §1
Sequence,PBM binding z-score [1],PBM binding z-score [2],PBM binding z-score [3],PBM binding z-score [4],PBM binding z-score [5],PBM binding z-score [6],PBM binding z-score [7],PBM binding z-score [8],PBM binding z-score [9],PBM binding z-score [10],PBM binding z-score [11],PBM binding z-score [12],PBM binding z-score [13],PBM binding z-score [14],PBM binding z-score [15],PBM binding z-score [16],PBM binding z-score [17],PBM binding z-score [18],PBM binding z-score [19],PBM binding z-score [20]
TTACTAAGGTGAGCTGAGGTCGTTGATCCAACTC,2.26,1.54,-0.344,1.04,-0.663,1.97,0.363,1.26,0.174,0.711,2.04,2.66,0.501,0.0653,0.306,5.17,0.515,2.16,-0.407,2.07
ACAGACAGGTGATGAAGGTAACTAAGGCTATCAT,-0.0463,-0.218,-0.177,0.0824,-0.634,0.196,0.606,0.00614,0.045,0.0556,-0.224,0.73,0.827,-0.211,0.053,0.0666,0.104,0.191,0.0422,0.371
AGAATGACGTTAAGATCAGGGAAACAGAATACAT,-0.19,-0.216,-0.265,-0.142,-0.294,-0.223,0.69,-0.0483,0.359,0.136,-0.994,-0.522,-0.562,0.191,-0.654,-0.527,0.305,-0.498,0.719,-0.268
CCGACTGGGGCATCAGGTTACCATAAGCCAGCCC,-0.188,0.277,-0.351,-0.136,-1.31,0.743,1.33,1.59,-0.0759,1.03,3.34,3.84,-0.621,-1.56,0.326,-0.505,-0.821,-0.109,-0.776,1.01
ACAGACCGGTGATGAAGGTAACTCAGGCTATCAT,-0.208,-0.192,-0.177,-0.283,-0.429,-0.318,0.549,0.0547,-0.0977,-0.129,-0.264,-0.316,0.0593,0.0893,-0.0191,-0.348,-0.142,-0.0159,0.27,-0.139
TCTAGTAGGTTAGTCGGGGCATTCAGCCAACATA,0.874,0.731,0.367,1.54,0.412,1.9,0.856,2.5,2.88,2.8,4.91,4.13,0.243,0.851,1.41,0.733,0.807,0.939,0.282,0.996
ATATGTAGGTTATCGGGTCATTCTGTTTGCGCAT,3.44,3.6,2.23,3.26,1.27,4.93,6.86,6.16,3.52,5.94,7.83,7.65,3.52,2.76,2.77,3.48,1.54,3.91,1.87,2.57
ACAGACAGGTGATGAAGGTATCTCAGGCTATCAT,-0.127,-0.162,-0.557,-0.354,-0.55,-0.193,0.506,-0.135,-0.034,-0.24,-0.101,0.167,-0.0054,-0.542,0.117,-0.369,0.175,-0.241,-0.481,0.0103
ATCGAAAGGTCGTGAGGTGGGTATACAGAAAGGC,5.14,4.18,0.358,3.28,0.784,4.96,3.35,3.96,1.29,2.77,-0.234,1.94,0.885,1.49,3.69,3.36,0.721,4.17,1.39,4.05
GCATATAGGTAATACCAGGTGAAAGTCCGATTGT,0.107,2.05,0.172,0.185,-0.363,1.26,1.13,1.19,0.303,0.881,4.03,3.4,0.784,0.508,0.56,0.0811,0.268,1.47,0.331,-0.00831
CGTCAAAGTTCAGGGTAACGTAACAGAAAGCAGC,4.15,3.51,1.23,2.3,0.634,3.48,3.14,3.57,1.26,2.42,0.483,1.35,0.319,0.192,2.87,2.66,1.67,2.17,1.09,4.33
GTACCAAGGTGAATGGGTCGTTGATGAGTAGGCG,0.456,0.288,-0.238,0.0453,-0.983,1.71,1.26,1.19,0.195,0.732,1.52,2.44,0.0637,-0.57,1.22,0.325,0.284,0.784,0.00879,1.64
CGTCCAAGGTCATAGGACGTCAGTGAAGACAGAT,7.14,5.2,0.696,3.88,0.284,5.43,4.73,5.14,1.6,3.51,2.61,3.41,0.547,0.692,1.99,4.09,1.1,4.61,1.29,4.77
TCTGCTAGGTCAATTGGTCAGCTAACGAGCTGCC,2.99,2.31,-0.37,1.44,0.648,3.04,1.76,2.76,1.64,2.31,3.71,3.87,1.29,0.854,2.37,0.895,-0.774,1.87,-0.436,3.79
AATACAGGGTCATCGAAGGCCAGAGTACGCACAG,6.84,6.3,1.75,4.59,1.53,5.67,6.5,6.11,2.56,4.66,2.6,4.19,1.28,0.988,2.16,5.22,0.967,4.45,0.641,4.32
CGTCAAAGTTCAAGGTAACGCAACAGAAAGCAGC,6.65,5.28,2.35,3.52,1.08,4.51,4.65,5.25,2.32,4.14,0.947,2.53,0.438,0.38,3.41,4.06,3.14,3.59,1.14,5.15
TGAATGAGGTTAATGATCAGGGAACGTGGCGTCG,1.4,1.33,-0.115,0.692,0.285,2.39,1.58,1.84,0.601,1.17,2.04,1.98,1.1,0.18,0.483,0.561,0.0582,0.918,0.17,1.52
GCGACTGGGGCAAAGCAGTTTACCATAAGGTTGG,-0.303,-0.296,-0.507,-0.071,-1.21,0.822,1.17,1.31,-0.433,0.756,4.75,3.5,0.0777,-0.489,0.131,0.655,-0.386,-0.18,-0.418,0.776
CGTCCAAGGTCAGAGAGGCCAGTGAATGCCGAGT,4.34,2.95,0.144,2.18,-0.662,3.93,2.04,2.45,-0.0839,1.33,2.19,2.04,-0.142,-0.792,1.17,2.83,2.62,2.56,-0.0378,4.62
ATCTCTAGGTAACCAAGTGCAGTGAATGCCGAAC,-0.0336,0.0225,-0.464,-0.183,0.282,-0.0554,0.325,0.259,-0.0021,0.298,3.33,2.57,1.12,0.604,-0.00797,0.128,0.228,0.0514,-0.0338,0.281
CCGCCTGGGGCAAAGGTTACCATACTCAGTACGA,1.58,1.77,0.256,2.07,-1.01,4.22,7.52,7.16,5.72,7.35,0.0766,3.23,-0.483,-0.8,2.34,2.62,-0.268,4.07,0.0335,2.47
CTCGAAAGGTCGGTTGAGGTGTGTATACGGATAA,1.83,1.28,-0.285,1.05,0.0615,2.13,0.162,0.619,-0.0568,0.492,-0.0512,0.529,0.177,-0.218,0.679,1.43,0.289,1.53,-0.365,2.68
TCTAGGTGGTCAAAGGTCACACACTCGAAATGCG,6.45,5.79,3.73,5.64,1.02,6.57,10.3,8.72,8.95,10.2,3.06,5.9,1.01,1.59,4.5,6.19,1.82,7.34,2.69,5.22
CCTACTGGGCCGAAGGTCATTGATTCCAATGCTC,2.23,2.47,1.02,2.44,-0.461,4.85,9.28,9.02,8.18,10.3,1.48,5.21,-0.502,-0.797,1.81,2.9,0.597,3.05,0.247,2.88
CTCGAAAGGTCGGTTGAGGTGAGTATACGGATAA,2.05,1.7,-0.0944,1.35,-0.0787,2.63,0.61,1.18,-0.156,0.663,-0.0424,0.699,0.597,-0.651,0.927,3.19,-0.354,3.13,0.103,2.98
CCTCGGAGAACAGAAGGTCAGAGCTGTCCGCTTT,1.13,1.7,0.757,1.3,-0.0418,1.85,-0.162,0.587,-0.776,0.369,0.0999,-0.304,-1.44,-1.47,1.67,1.44,0.0963,1.92,0.634,2.42
TCATATAGGTAATACAGGTGATAGTCGGCATCTA,0.719,1,0.507,0.789,0.315,1.36,1.6,2.3,3.98,3.1,4.04,3.01,1.19,2.05,1.08,0.592,0.285,0.723,1.73,0.484
CATACTAGGTCACGAAAGGTCAAAGTCGAATGAC,7.5,8.25,8.77,7.29,3.6,6.39,9.53,7.93,6.31,8.01,7.83,8.34,2.56,1.91,3.01,7.08,3.85,7.57,4.19,5.65
